# Reference: article PMC7862700, “An all-to-all approach to the identification of sequence-specific readers for epigenetic DNA modifications on cytosine”
# How the values were obtained:
# Assay in all cases: DAPPL (digital affinity profiling via proximity ligation, sequencing); 10 mM Tris-HCl pH 7.5, 50 mM NaCl, 1 mM DTT, 4% glycerol, room temperature, 30 min; GST-TFs on glutathione beads, 16-mer random dsDNA library, 0.1% formaldehyde crosslink after washing; high values mean tight binding
# [1] = molecular target: T1, FEV (Homo sapiens, UniProt Q99581 1-238); details: protein: recombinant; tags: N-terminal GST; dsDNA, one strand shown
# T1 sequence: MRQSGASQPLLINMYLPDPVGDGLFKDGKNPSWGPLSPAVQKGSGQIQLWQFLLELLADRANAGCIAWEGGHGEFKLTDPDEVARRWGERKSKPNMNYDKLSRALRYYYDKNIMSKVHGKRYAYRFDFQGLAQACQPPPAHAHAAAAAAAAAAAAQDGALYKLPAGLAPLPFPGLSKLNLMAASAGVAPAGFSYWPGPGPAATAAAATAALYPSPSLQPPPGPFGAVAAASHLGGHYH
# Procedure, shortened: (§1)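 The binding signal reported is, for every hexamer, its read frequency for a factor over its read frequency for the tag-only sample. Reads came from pools of yeast-expressed, GST-fused human transcription factors on glutathione beads, barcoded with DNA and mixed with that sample, which were incubated with 200 nmole of a random double-stranded 16-mer DNA library in Tris/NaCl/DTT/glycerol buffer at room temperature for 30 min. After washing, the pools were crosslinked with 0.1% formaldehyde, proximity-ligated with BsaI/T4 ligase for 1 h at 37 °C, PCR-amplified and sequenced on an Illumina NextSeq500.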
# [2] = molecular target: ETV5 (Homo sapiens, UniProt P41161 1-510); details: protein: recombinant; tags: N-terminal GST; dsDNA, one strand shown
# Sequence of ETV5 (P41161 whole entry): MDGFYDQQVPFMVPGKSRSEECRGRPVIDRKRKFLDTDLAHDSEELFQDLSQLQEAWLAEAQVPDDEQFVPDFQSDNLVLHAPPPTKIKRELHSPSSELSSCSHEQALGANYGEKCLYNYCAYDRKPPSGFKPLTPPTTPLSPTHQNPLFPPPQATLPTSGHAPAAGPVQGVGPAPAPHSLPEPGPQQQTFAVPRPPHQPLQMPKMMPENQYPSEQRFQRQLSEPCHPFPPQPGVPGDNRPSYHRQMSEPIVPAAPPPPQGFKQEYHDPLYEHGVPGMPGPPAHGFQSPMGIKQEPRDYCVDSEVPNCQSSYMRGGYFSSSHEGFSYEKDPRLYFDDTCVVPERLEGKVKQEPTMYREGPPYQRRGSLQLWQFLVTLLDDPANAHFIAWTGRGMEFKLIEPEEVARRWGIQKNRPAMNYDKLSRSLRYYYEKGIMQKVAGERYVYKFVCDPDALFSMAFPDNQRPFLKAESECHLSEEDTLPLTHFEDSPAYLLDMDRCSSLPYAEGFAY
# Procedure, shortened: as §1
# [3] = molecular target: HSF1 (Homo sapiens, UniProt Q00613 1-529); details: protein: recombinant; tags: N-terminal GST; chain copies: 3; dsDNA, one strand shown
# Sequence of HSF1 (Q00613 whole entry): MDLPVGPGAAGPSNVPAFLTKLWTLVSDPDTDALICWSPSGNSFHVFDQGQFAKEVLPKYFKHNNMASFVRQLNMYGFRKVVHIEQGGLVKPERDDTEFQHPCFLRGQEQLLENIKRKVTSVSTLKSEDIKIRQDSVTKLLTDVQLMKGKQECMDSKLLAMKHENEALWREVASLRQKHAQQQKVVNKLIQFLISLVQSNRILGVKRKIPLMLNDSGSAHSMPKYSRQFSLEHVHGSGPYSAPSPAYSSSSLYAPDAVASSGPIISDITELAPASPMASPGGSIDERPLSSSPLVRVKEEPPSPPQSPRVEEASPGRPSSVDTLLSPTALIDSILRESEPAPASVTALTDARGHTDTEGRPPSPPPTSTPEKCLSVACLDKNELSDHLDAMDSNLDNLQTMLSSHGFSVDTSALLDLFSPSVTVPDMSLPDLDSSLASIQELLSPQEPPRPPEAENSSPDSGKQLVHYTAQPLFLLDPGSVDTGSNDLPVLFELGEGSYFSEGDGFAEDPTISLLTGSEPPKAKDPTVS
# Procedure, shortened: as §1
# [4] = molecular target: T2, SPIC (Homo sapiens, UniProt Q8N5J4 1-248); details: protein: recombinant; tags: N-terminal GST; dsDNA, one strand shown
# T2 sequence: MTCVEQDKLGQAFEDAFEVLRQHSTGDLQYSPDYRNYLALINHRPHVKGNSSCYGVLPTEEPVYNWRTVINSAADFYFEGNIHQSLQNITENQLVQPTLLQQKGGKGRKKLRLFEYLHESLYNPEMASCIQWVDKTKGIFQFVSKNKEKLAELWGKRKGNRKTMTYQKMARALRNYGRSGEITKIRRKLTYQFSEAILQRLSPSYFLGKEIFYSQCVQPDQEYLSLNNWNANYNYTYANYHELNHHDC
# Procedure, shortened: as §1
# [5] = molecular target: ELF4 (Homo sapiens, UniProt Q99607 1-663); details: protein: recombinant; tags: N-terminal GST; dsDNA, one strand shown
# Sequence of ELF4 (Q99607 whole entry): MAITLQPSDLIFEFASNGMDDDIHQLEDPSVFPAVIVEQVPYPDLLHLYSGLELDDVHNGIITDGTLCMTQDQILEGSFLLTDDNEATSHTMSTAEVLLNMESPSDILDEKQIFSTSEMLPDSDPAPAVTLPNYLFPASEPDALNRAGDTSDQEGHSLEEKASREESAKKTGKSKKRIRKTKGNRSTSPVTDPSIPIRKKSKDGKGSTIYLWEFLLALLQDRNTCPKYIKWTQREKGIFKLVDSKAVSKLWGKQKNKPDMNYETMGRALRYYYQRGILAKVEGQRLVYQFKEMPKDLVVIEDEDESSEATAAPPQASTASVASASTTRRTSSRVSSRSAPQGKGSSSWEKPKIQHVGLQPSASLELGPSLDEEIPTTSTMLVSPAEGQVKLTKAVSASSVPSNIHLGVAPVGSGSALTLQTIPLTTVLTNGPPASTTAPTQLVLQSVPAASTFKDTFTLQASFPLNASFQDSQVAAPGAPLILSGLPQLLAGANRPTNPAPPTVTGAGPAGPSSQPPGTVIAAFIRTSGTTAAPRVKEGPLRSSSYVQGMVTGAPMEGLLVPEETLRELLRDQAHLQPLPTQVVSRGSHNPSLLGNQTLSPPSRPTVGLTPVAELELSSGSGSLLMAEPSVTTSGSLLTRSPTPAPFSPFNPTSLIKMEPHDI
# Procedure, shortened: as §1
# [6] = molecular target: T3, ELK4 (Homo sapiens, UniProt P28324-2 1-405); details: protein: recombinant; tags: N-terminal GST; dsDNA, one strand shown
# T3 sequence: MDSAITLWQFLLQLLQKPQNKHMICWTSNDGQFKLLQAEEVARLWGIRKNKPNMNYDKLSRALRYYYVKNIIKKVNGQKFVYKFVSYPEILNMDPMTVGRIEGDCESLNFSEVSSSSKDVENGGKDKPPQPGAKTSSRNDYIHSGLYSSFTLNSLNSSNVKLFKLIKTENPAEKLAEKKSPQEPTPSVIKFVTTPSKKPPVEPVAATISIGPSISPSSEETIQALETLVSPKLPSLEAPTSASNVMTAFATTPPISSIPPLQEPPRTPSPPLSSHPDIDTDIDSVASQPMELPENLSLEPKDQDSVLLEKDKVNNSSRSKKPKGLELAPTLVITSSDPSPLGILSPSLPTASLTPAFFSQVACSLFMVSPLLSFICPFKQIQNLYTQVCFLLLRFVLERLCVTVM
# Procedure, shortened: as §1
# [7] = molecular target: T4, ETV2 (Homo sapiens, UniProt O00321 1-342); details: protein: recombinant; tags: N-terminal GST; dsDNA, one strand shown
# T4 sequence: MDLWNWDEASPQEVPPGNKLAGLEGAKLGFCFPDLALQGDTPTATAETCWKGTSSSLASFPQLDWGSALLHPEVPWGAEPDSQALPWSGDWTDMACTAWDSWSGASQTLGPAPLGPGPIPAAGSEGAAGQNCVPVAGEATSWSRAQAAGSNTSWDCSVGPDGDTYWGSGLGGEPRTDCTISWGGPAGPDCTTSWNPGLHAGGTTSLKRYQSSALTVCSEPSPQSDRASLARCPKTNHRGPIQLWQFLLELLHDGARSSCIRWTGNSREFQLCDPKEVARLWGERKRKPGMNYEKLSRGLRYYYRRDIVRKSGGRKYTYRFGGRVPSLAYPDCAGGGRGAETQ
# Procedure, shortened: as §1
# [8] = molecular target: T5, ELF3 (Homo sapiens, UniProt P78545 1-371); details: protein: recombinant; tags: N-terminal GST; dsDNA, one strand shown
# T5 sequence: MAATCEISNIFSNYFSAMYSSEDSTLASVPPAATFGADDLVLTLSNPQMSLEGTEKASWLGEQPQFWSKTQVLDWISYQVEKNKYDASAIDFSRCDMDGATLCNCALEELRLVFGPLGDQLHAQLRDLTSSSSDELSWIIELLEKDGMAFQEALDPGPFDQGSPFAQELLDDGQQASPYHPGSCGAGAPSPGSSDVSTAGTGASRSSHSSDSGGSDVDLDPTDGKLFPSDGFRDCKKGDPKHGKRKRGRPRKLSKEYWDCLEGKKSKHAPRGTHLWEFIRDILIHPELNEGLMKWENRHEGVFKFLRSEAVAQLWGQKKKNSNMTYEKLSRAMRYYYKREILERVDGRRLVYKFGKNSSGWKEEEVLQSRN
# Procedure, shortened: as §1
# [9] = molecular target: ETV1 (Homo sapiens, UniProt P50549 1-477); details: protein: recombinant; tags: N-terminal GST; dsDNA, one strand shown
# Sequence of ETV1 (P50549 whole entry): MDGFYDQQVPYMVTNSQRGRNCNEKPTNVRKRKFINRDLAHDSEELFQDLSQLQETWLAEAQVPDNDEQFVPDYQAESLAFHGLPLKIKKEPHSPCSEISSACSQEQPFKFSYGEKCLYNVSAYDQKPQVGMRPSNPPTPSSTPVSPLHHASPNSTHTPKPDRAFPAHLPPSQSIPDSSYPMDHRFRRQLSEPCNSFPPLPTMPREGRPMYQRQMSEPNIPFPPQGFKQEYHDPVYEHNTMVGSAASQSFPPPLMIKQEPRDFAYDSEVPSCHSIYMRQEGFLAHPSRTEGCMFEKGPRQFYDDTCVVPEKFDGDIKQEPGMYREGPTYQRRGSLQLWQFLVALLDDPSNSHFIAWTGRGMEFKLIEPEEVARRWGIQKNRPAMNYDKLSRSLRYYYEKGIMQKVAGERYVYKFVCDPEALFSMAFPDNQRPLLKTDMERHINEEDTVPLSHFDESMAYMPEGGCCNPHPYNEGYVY
# Procedure, shortened: as §1
# [10] = molecular target: T6, ERF (Homo sapiens, UniProt P50548 1-548); details: protein: recombinant; tags: N-terminal GST; dsDNA, one strand shown
# T6 sequence: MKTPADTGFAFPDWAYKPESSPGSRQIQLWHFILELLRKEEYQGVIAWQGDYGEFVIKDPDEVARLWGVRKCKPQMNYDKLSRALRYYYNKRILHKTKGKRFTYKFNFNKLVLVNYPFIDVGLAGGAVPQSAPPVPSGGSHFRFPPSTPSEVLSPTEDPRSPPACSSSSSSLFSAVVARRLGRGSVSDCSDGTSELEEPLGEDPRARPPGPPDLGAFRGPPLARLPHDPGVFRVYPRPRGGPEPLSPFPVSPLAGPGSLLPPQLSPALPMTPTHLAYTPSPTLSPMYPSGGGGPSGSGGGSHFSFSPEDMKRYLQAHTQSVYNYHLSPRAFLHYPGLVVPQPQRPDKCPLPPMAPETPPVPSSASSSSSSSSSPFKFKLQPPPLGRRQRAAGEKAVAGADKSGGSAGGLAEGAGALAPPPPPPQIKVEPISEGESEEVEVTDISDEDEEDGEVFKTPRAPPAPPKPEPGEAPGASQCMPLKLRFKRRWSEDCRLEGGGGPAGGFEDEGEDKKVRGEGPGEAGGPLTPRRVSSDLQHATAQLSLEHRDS
# Procedure, shortened: as §1
# [11] = molecular target: T7, ETV3L (Homo sapiens, UniProt Q6ZN32 1-361); details: protein: recombinant; tags: N-terminal GST; dsDNA, one strand shown
# T7 sequence: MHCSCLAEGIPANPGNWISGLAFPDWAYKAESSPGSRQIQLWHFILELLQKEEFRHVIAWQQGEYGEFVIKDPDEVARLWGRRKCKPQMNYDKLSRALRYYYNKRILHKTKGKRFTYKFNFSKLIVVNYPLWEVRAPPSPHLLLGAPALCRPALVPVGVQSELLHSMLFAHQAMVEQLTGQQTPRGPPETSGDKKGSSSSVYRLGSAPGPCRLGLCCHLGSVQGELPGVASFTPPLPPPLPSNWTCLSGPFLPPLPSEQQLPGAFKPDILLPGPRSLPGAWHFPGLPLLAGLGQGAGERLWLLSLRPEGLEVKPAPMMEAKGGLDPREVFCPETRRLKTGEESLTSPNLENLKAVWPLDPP
# Procedure, shortened: as §1
# [12] = molecular target: T8, ETS2 (Homo sapiens, UniProt P15036 1-469); details: protein: recombinant; tags: N-terminal GST; dsDNA, one strand shown
# T8 sequence: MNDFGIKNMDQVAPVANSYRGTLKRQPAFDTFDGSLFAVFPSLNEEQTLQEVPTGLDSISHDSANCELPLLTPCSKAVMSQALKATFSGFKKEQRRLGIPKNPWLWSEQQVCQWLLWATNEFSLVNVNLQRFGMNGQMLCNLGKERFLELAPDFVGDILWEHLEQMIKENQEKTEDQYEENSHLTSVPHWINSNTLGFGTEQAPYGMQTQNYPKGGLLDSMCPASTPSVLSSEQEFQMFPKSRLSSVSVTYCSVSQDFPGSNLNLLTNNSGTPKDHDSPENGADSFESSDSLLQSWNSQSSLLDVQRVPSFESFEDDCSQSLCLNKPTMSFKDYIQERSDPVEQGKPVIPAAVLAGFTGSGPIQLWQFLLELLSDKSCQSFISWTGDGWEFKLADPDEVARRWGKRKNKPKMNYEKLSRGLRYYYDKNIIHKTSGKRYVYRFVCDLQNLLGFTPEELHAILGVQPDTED
# Procedure, shortened: as §1
# [13] = molecular target: T9, SPDEF (Homo sapiens, UniProt O95238 1-335); details: protein: recombinant; tags: N-terminal GST; dsDNA, one strand shown
# T9 sequence: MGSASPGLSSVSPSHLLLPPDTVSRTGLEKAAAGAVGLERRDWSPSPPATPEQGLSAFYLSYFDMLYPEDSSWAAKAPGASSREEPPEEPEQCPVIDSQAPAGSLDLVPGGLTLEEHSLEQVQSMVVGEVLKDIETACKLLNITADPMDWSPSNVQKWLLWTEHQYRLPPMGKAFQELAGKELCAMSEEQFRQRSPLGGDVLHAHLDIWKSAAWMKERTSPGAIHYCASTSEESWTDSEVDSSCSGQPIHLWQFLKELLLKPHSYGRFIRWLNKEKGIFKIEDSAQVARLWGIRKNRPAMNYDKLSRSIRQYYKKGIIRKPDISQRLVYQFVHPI
# Procedure, shortened: as §1
# [14] = molecular target: T10, ETV7 (Homo sapiens, UniProt Q9Y603 1-341); details: protein: recombinant; tags: N-terminal GST; dsDNA, one strand shown
# T10 sequence: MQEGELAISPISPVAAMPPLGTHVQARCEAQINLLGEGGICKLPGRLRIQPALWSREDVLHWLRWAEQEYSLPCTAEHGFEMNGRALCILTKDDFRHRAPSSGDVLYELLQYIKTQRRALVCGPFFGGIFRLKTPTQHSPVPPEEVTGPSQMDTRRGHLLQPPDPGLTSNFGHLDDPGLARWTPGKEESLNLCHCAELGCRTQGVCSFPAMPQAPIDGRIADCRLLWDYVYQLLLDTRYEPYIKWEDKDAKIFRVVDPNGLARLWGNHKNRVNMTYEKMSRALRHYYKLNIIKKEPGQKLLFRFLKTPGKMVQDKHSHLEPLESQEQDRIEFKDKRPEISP
# Procedure, shortened: as §1
# [15] = molecular target: T11, ELF5 (Homo sapiens, UniProt Q9UKW6-2 1-255); details: protein: recombinant; tags: N-terminal GST; dsDNA, one strand shown
# T11 sequence: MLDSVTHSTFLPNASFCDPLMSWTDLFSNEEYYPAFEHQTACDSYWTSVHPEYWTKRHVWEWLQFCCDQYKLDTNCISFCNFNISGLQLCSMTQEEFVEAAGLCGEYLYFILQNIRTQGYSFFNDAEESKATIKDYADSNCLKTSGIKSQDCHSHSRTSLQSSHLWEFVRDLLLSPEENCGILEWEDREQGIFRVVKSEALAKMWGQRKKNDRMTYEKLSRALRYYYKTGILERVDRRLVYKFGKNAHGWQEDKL
# Procedure, shortened: as §1
# [16] = molecular target: T12, ETV3 (Homo sapiens, UniProt P41162-2 1-143); details: protein: recombinant; tags: N-terminal GST; dsDNA, one strand shown
# T12 sequence: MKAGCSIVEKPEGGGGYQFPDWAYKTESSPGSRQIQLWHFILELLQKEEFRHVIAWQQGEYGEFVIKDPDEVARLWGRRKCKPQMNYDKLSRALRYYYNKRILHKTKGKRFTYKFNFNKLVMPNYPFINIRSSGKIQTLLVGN
# Procedure, shortened: as §1
# [17] = molecular target: ETV6 (Homo sapiens, UniProt P41212 1-452); details: protein: recombinant; tags: N-terminal GST; dsDNA, one strand shown
# Sequence of ETV6 (P41212 whole entry): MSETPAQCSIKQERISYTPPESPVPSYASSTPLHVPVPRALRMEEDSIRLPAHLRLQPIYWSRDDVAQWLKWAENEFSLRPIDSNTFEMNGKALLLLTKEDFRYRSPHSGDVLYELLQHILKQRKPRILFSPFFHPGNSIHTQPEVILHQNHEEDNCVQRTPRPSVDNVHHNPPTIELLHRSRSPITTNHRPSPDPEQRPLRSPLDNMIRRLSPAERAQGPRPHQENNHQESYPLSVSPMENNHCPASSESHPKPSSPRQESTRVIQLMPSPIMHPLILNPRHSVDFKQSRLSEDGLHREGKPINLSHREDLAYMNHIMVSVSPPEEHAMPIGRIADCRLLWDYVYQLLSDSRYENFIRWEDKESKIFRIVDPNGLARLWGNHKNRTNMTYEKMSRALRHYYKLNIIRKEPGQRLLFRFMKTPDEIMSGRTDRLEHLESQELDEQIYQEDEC
# Procedure, shortened: as §1
sequence,measurement,setting,value
CACCGA,binding signal,[1],"1.1 fold enrichment (6-mer frequency, TF over GST control)"
same,binding signal,[2],"1.1 fold enrichment (6-mer frequency, TF over GST control)"
same,binding signal,[3],"1.06 fold enrichment (6-mer frequency, TF over GST control)"
same,binding signal,[4],"1.05 fold enrichment (6-mer frequency, TF over GST control)"
same,binding signal,[5],"1.08 fold enrichment (6-mer frequency, TF over GST control)"
same,binding signal,[6],"1.13 fold enrichment (6-mer frequency, TF over GST control)"
same,binding signal,[7],"1.1 fold enrichment (6-mer frequency, TF over GST control)"
same,binding signal,[8],"1.04 fold enrichment (6-mer frequency, TF over GST control)"
same,binding signal,[9],"1.1 fold enrichment (6-mer frequency, TF over GST control)"
same,binding signal,[10],"1.05 fold enrichment (6-mer frequency, TF over GST control)"
same,binding signal,[11],"1.02 fold enrichment (6-mer frequency, TF over GST control)"
same,binding signal,[12],"1.12 fold enrichment (6-mer frequency, TF over GST control)"
same,binding signal,[13],"1.04 fold enrichment (6-mer frequency, TF over GST control)"
same,binding signal,[14],"1.11 fold enrichment (6-mer frequency, TF over GST control)"
same,binding signal,[15],"1.04 fold enrichment (6-mer frequency, TF over GST control)"
same,binding signal,[16],"1.01 fold enrichment (6-mer frequency, TF over GST control)"
same,binding signal,[17],"1.03 fold enrichment (6-mer frequency, TF over GST control)"
